# LAP4-GFP MLPCN – alters LAP4-GFP fluorescence in TOR pathway yeast screen. S. cerevisiae LAP4-GFP multiplex, flow cytometry GFP, 3 h; median GFP as percent of DMSO wells. GFP response vs DMSO, % at 10 µM. actives 0.34% (n = 320,000);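 active = GFP response vs DMSO above a set limit, about the screen mean plus 3 SD, cut at about 150% in these data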
# AGP1-GFP MLPCN – modulators of TOR pathway AGP1-GFP in S. cerevisiae; actives 0.02% (n = 320,000); GFP response vs DMSO, % at 10 µM; S. cerevisiae AGP1-GFP multiplex flow cytometry, 3 h; GFP as percent of DMSO wells; AID 2066;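 active = GFP response relative to DMSO above a set limit, near screen average plus 3 SD, cut at about 150% in these data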;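 also: median GFP channel fluorescence of the gated AGP1 strain per well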
# Efflux pump mplx – inhibitors of Candida antifungal efflux pumps expressed in yeast | S. cerevisiae Candida pump triplex, Nile Red efflux | inhibition, % at 10 µM | actives 0.44% (n = 330,000) | AID 485275;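 active = plate passing quality check with inhibition over a set limit, or well fluorescence over plate mean plus 4 SD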;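 also: Nile Red retained in pooled yeast measured as flow cytometry median fluorescence; 0% = buffer negative control and 100% = Enniatin B positive control; higher means more Nile Red kept so more efflux inhibition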
# RPL19A-GFP yeast – modulators of TOR pathway RPL19A-GFP in S. cerevisiae; S. cerevisiae RPL19A-GFP strain, flow cytometry, 3 h; stronger effect = lower value; percent response vs DMSO, % at 10 µM; actives 0.3% (n = 330,000); AID 2025;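 active = percent response vs DMSO below 50%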;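 also: median channel GFP fluorescence of the barcoded RPL19A-GFP strain; ratio of sample median GFP to plate DMSO average so 100% = DMSO; lower means less RPL19A-GFP as with rapamycin TOR inhibition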
# CIT2 TOR yeast – alters CIT2-GFP fluorescence in TOR pathway yeast screen | actives 0.065% (n = 320,000) | GFP response vs DMSO, % at 10 µM | AID 2029 | S. cerevisiae CIT2-GFP strain, flow cytometry, 3 h; 100 means same as DMSO wells;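 active = GFP response relative to DMSO above a set limit, near the screen mean plus 3 SD, cut at about 150% in these data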;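 also: ratio of well median GFP fluorescence to mean of DMSO wells on the plate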
# MEP2 TOR yeast – alters MEP2-GFP fluorescence in TOR pathway yeast screen | S. cerevisiae MEP2-GFP strain, flow cytometry GFP, 3 h; 100% = DMSO control level | GFP response vs DMSO, % at 10 µM | actives 0.51% (n = 330,000);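 active = GFP response versus DMSO above a set limit, roughly screen mean plus 3 SD, cut at about 180% in these data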;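 also: median GFP fluorescence of the barcode-gated MEP2-GFP cells per well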
# LAP4 cherry2 – second confirmation of modulators of TOR reporter LAP4-GFP in yeast; shares compounds with LAP4-GFP MLPCN; S. cerevisiae LAP4-GFP strain, flow cytometry GFP, 3 h; GFP response vs DMSO, % at 10 µM; actives 20% (n = 590); AID 2621;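 active = GFP signal as percent of the solvent control above about 150%, meaning raised reporter expression, limit read from the data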;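 also: ratio of well median GFP fluorescence to plate DMSO mean so 100% = DMSO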
# MEP2 cherry2 – second confirmation of modulators of TOR reporter MEP2-GFP in yeast | shares compounds with LAP4-GFP MLPCN | GFP response vs DMSO, % at 10 µM | S. cerevisiae MEP2-GFP strain, flow cytometry GFP, 3 h | AID 2622 | actives 10% (n = 590);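 active = GFP signal above 150% of the solvent control wells, that is a rise of more than half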;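 also: median channel GFP fluorescence of all gated yeast cells per well; ratio of median GFP to plate DMSO average so 100% = DMSO level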
# RPL19A GFP CP2 – second confirmation of modulators of TOR reporter RPL19A-GFP in yeast; shares compounds with LAP4-GFP MLPCN; S. cerevisiae RPL19A-GFP strain, flow cytometry GFP, 3 h; stronger effect = lower value; 100% means same as DMSO wells; GFP response vs DMSO, % at 10 µM; actives 3% (n = 590); AID 2623;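 active = under 65% GFP response relative to DMSO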;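 also: median GFP channel fluorescence per well over the all cells gate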
# CIT2 GFP CP2 – reconfirmed modulator of CIT2-GFP TOR reporter in yeast. shares compounds with LAP4-GFP MLPCN. S. cerevisiae CIT2-GFP strain, flow cytometry GFP, 3 h; DMSO control wells read 100%. GFP response vs DMSO, % at 10 µM. actives 8% (n = 590). AID 2624;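 active = GFP response vs DMSO above about 150%, limit read from the data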;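 also: median green fluorescence per well over all gated yeast cells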
# AGP1 GFP CP2 – reconfirmed modulator of AGP1-GFP TOR reporter in yeast; 590 tested, under 10 active; percent response vs DMSO, % at 10 µM; shares compounds with LAP4-GFP MLPCN; S. cerevisiae AGP1-GFP strain, flow cytometry GFP, 3 h;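 active = over 150 percent of DMSO response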;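 also: median GFP channel fluorescence over all cells without mother daughter split; sample median GFP divided by mean DMSO control so 100% equals DMSO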
# s288c autofluor – compound is autofluorescent in yeast s288c cells; shares compounds with LAP4-GFP MLPCN; S. cerevisiae s288c, 520 nm autofluorescence, flow cytometry, 3 h; stronger effect = higher value; zero means same as solvent-only cells; fluorescence change (kMESF span) at 33 µM; 610 tested, under 10 active;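 active = fluorescence span over the dose series, or activity score, above about 33, limit read from the data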
# s288c autofl DR – counter-screen for autofluorescence of TOR hits in yeast s288c; shares compounds with LAP4-GFP MLPCN; S. cerevisiae s288c parental, compound autofluorescence, flow cytometry, 3 h; fluorescence change (span) at 33 µM; 110 tested, under 10 active; AID 488829;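 active = fluorescence change span, or the activity score built from it, above 25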
# TORC1 bypass gr – stops wildtype yeast growth while TORC1 bypass cells still grow; 120 tested, under 10 active; growth rating (0-3) at 30 µM; shares compounds with LAP4-GFP MLPCN; S. cerevisiae BY4741 spot growth rating, 48-72 h; stronger effect = lower value; AID 504456;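 active = growth rating at most 1 for wild type yeast while the TORC1 bypass strain still grows fully, rated 3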
# * marks the source's active call; other numbers are inactive results; nt = no result given; + = active, no number. A selection: hits, their analogues and other compounds. The true share with any hit is near 1.3%.
SMILES,LAP4-GFP MLPCN,AGP1-GFP MLPCN,Efflux pump mplx,RPL19A-GFP yeast,CIT2 TOR yeast,MEP2 TOR yeast,LAP4 cherry2,MEP2 cherry2,RPL19A GFP CP2,CIT2 GFP CP2,AGP1 GFP CP2,s288c autofluor,others
CC(C)N(C(=O)COC(=O)c1ccc(Cl)c(S(N)(=O)=O)c1)C(C)C,174*,113,0,82,82,105,102,105,102,98,103,nt,
COc1ccc(S(=O)(=O)N(C)CC(=O)NCc2ccccn2)cc1,95,96,0,104,95,102,nt,nt,nt,nt,nt,nt,
COc1cc(/C=C2\C(=O)ON=C2c2ccccc2)cc(OC)c1OC,143,75,0,78,76,90,195*,120,96,123,94,0,
Nc1nc(NCCN2CCOCC2)nc(Nc2cccc(F)c2)c1[N+](=O)[O-],nt,nt,nt,nt,nt,nt,nt,nt,nt,nt,nt,nt,s288c autofl DR=0.31;TORC1 bypass gr=3
COc1ccc2c(c1)CC[C@@H]1[C@@H]2CC[C@]2(C)[C@@H](C(=O)O)C[C@@H]12,167*,78,0,93,64,94,116,110,90,88,88,nt,
CC(C)c1cc(-c2cc(C(=O)NCc3ccccc3)on2)nc(NCC2CC2)n1,144,80,0,91,63,92,117,103,96,109,100,nt,
NC(=O)c1nsc(C(=O)N(c2ccccc2)C(C(=O)NCc2ccc(F)cc2)c2ccc(O)cc2)c1N (stereo not given),106,97,0,93,102,93,nt,nt,nt,nt,nt,nt,
COc1ccc(NC2=C(Cl)C(=O)N(CCc3ccccc3)C2=O)c(OC)c1,123,97,0,92,82,88,nt,nt,nt,nt,nt,0.1,
C#CCOCCOCCOCCNc1nc(N2CCN(C(=O)CCCCCCCCCCNC(=O)[C@H](CCCCN)n3cc(CCO)nn3)CC2)nc(N2CCN(C(=O)CCCCCCCCCCNC(=O)[C@H](CCCCN)n3cc(C[C@@H](C)CC)nn3)CC2)n1,161*,100,0,76,101,105,119,152*,94,111,110,0.31,
C#CCOCCOCCOCCNc1nc(N2CCN(C(=O)CCCCCCCCCCNC(=O)[C@@H](CCSC)n3cc(CCO)nn3)CC2)nc(N2CCN(C(=O)CCCCCCCCCCNC(=O)[C@H](CCCN=C(N)N)n3cc(C[C@@H](C)CC)nn3)CC2)n1,152*,82,0,83,85,93,119,140,96,117,108,nt,
CC(=O)OC[C@H]1O[C@@H](O[C@H]2C[C@]3(C)C(C[C@@H](O)C4C([C@]5(C)CC[C@@H](C(C)(C)O)O5)CC[C@]43C)[C@@]3(C)CC[C@H](O)C(C)(C)C23)[C@H](O[C@@H]2O[C@@H](C)[C@H](O)[C@@H](O)[C@H]2O)[C@@H](O)[C@@H]1O (stereo not given in full),95,98,0,97,89,102,nt,nt,nt,nt,nt,nt,
CCc1ccc(OCC(=O)NNC(=S)NC(=O)C2CC2)c(Br)c1,166*,94,0,106,88,116,nt,nt,nt,nt,nt,0.71,s288c autofl DR=0.73;TORC1 bypass gr=3
CCSc1nnc2ccc(-c3ccc(OC)c(OC)c3)nn12,89,111,0,97,151*,97,88,108,107,111,98,nt,
CC(C(=O)Nc1ccccc1)C(=O)Nc1ccccc1,92,97,1,110,104,107,nt,nt,nt,nt,nt,nt,
Nc1nc2ncc(CNc3ccc(C(=O)N[C@@H](CCC(=O)O)C(=O)O)cc3)nc2c(=O)[nH]1,101,103,0,101,108,108,102,103,100,97,101,0.1,
CCc1ccc2nc(N3C(=O)C(O)=C(C(=O)c4ccco4)C3c3cccs3)sc2c1 (stereo not given),105,104,0,103,102,105,nt,nt,nt,nt,nt,nt,
O=C(c1ccccc1)c1ccccc1N1C(=O)C=CC1=O,327*,85,0,81,70,87,nt,nt,nt,nt,nt,1.1,
N#Cc1c2ccc([N+](=O)[O-])cc2[n+]([O-])n1-c1ccccc1,165*,53,0,93,94,95,179*,136,119,111,89,0.71,
CC(Sc1nnc(N)s1)C(=O)NCc1ccc2c(c1)OCO2 (stereo not given),103,105,0,104,101,110,nt,nt,nt,nt,nt,nt,
CC1=C(C)/C(=N\OS(=O)(=O)c2ccccc2)C=CC1=O,255*,74,0,82,91,89,nt,nt,nt,nt,nt,0.31,
COCCNc1nc(-c2cc(C(=O)Nc3ccccc3)on2)cc(C(C)C)n1,133,70,0,88,62,92,103,102,98,96,101,nt,
Cc1ccccc1NC(=O)C(NC1CCCCC1)C(C)C (stereo not given),93,74,0,56,93,149,102,103,98,99,104,nt,
Nc1nc(NCC2CCCO2)nc(Nc2cccc(F)c2)c1[N+](=O)[O-] (stereo not given),114,96,0,98,98,94,nt,nt,nt,nt,nt,nt,s288c autofl DR=0.06;TORC1 bypass gr=3
CCN(CC)C(=S)SSC(=S)N(CC)CC,187*,76,0,89,68,110,181*,131,93,110,99,0.4,
CCc1ccc(C2NC(=S)NC3=C2C(=O)N(c2ccccc2OC)C(c2ccc(CC)cc2)N3)cc1 (stereo not given),106,nt,0,97,94,99,nt,nt,nt,nt,nt,nt,
SMILES,LAP4-GFP MLPCN,AGP1-GFP MLPCN,Efflux pump mplx,RPL19A-GFP yeast,CIT2 TOR yeast,MEP2 TOR yeast,LAP4 cherry2,MEP2 cherry2,RPL19A GFP CP2,CIT2 GFP CP2,AGP1 GFP CP2,s288c autofluor,others
C#CCOCCOCCOCCNc1nc(N2CCN(C(=O)[C@H]([C@@H](C)CC)n3cc([C@@H](N)Cc4ccc(O)cc4)nn3)CC2)nc(N2CCN(C(=O)[C@H](CCCCN)n3cc([C@@H](N)CC(C)C)nn3)CC2)n1,301*,153*,0,59,129,839*,107,115,97,115,98,nt,
Cc1nn2c(-c3ccco3)nnc2c2ccccc12,86,61,0,64,76,90,93,93,66,95,67,nt,
O=C(Cn1cccc1C(=O)c1ccccc1)NCCC1=CCCCC1,90,23,0,51,98,158,99,100,98,110,106,nt,
Cc1ccccc1OCCSc1nc2ccccc2n1CCC(=O)O,85,91,0,99,97,101,nt,nt,nt,nt,nt,nt,
Cc1cccc(Nc2nc(N)c([N+](=O)[O-])c(NCc3ccco3)n2)c1,101,89,0,99,98,100,nt,nt,nt,nt,nt,nt,
Cc1ccc(-n2nc(C(=O)NN)c(C)c(C#N)c2=O)cc1Cl,102,59,0,90,123,+,101,98,97,108,102,nt,

# Bioassay records as filed in PubChem BioAssay.
